Bioassay records from PubChem BioAssay.
PAX8 reporter: PAX8 transcriptional activity inhibition | RMG-I TPO-luciferase reporter, SteadyGlo, 24 h | inhibition, % at 12.6 µM | 1.2% of 360,000 active | AID 652154;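 active = mean replicate inhibition at least 60% with every replicate also reaching 60%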;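 also: luciferase light reporting Pax8 driven TPO promoter activity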
F508del corr: correctors of CFTR F508del function in bronchial epithelial cells | CFBE cells, YFP halide quenching; stimulated with forskolin plus potentiator P3; % fluorescence drop versus neutral controls | activity (quench increase), % at 7.58 µM | 0.36% of 350,000 active | AID 720511;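 active = mean added fluorescence quench of at least 8% versus neutral control, with both replicates also reaching 8%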;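 also: cells transiently co-express mutant CFTR-F508del with the halide-sensitive YFP; corrector assay measuring rescue of mutant channel to the surface after 24 h compound exposure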
PGC1a acetyl inh: PGC1a acetylation modulation, inhibitor mode | U2OS PGC1a acetylation, AlphaScreen anti-acetyl-lysine; with virally co-expressed GCN5 acetyltransferase | inhibition, % at 15.6 µM | 0.17% of 350,000 active;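 active = every replicate shows inhibition of at least 40%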
EWS-Fli inh: inhibitors of EWS/Fli oncoprotein transcriptional activity | A673 NR0B1-luciferase reporter, viability-normalised | 0.67% of 350,000 active | inhibition, % at 12.6 µM;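 active = mean inhibition of at least 50% after viability correction, with every replicate also passing that limit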;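 also: firefly luciferase signal divided by Alamar Blue viability fluorescence both relative to DMSO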
Env fusion inh: blocks HIV Env-driven cell-cell fusion. HeLa-JRFL Env/CEM21 cell fusion, luciferase. inhibition, % at 12.3 µM. 1.1% of 360,000 active;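 active = mean replicate inhibition score of at least 50 and every replicate individually at or above 50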
GSIS activator: GLuc luminescence reporter in INS-1E cells, primary screen for activators of glucose-dependent secretion of insulin. activation, % at 16.6 µM. INS-1E GLuc reporter insulin secretion, 2-3 h. AID 743287. 0.61% of 370,000 active;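 active = lowest replicate activation of at least 40%, so every replicate reaches that level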
DNA binding: DNA binding small molecules | shares compounds with EWS-Fli inh | AID 720586 | salmon sperm DNA acridine orange fluorescence polarization | 2% of 640 active | AC35, µM (top dose mostly 68 µM);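 active = fitted curve reaches a 35% signal fall AC35 below twice the sample's top valid tested dose, actives reach about 48 µM in these data; inactive = the rest, including activity in the rising direction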;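 also: lower polarization ratio signals compound binding to DNA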
Each line names hits and unclear results; the compound was inactive in the other large screens (follow-up assays come after a bar, where shown). Shown are actives, neighbours in structure and some others; about 2.7% of the full set was active somewhere.

O=c1[nH]c(/C=C2\C=Nc3ccccc32)c(O)n1Cc1ccccc1F	EWS-Fli inh 63 | DNA binding inactive
O=C(c1ccncc1)N1CC2(C1)[C@H](c1ccccc1)[C@@H](CO)N2CC1CCCC1	none (no result: PAX8 reporter, Env fusion inh)
CN=c1scc(-c2ccccc2F)n1/N=C/c1ccc(O)c(O)c1O	PAX8 reporter 83, EWS-Fli inh 56 | DNA binding inactive
C[C@H]1CN([C@@H](C)CO)C(=O)Cc2cc(NC(=O)CCC(F)(F)F)ccc2O[C@H]1CN(C)Cc1ccc(C(=O)Nc2ccccc2N)cc1	EWS-Fli inh 53 | DNA binding inactive
Cc1cc(-c2nc3ccccc3s2)ccc1N	EWS-Fli inh 61 | DNA binding inactive
Cc1csc(NC(=O)CCS(=O)(=O)c2ccc(Br)cc2)n1	none (no result: PAX8 reporter, F508del corr, EWS-Fli inh, Env fusion inh, GSIS activator)
CCNC(=O)C[C@H]1CC[C@H]2[C@H](COc3ccc(NC(=O)c4ccc(F)c(F)c4)cc3C(=O)N2C)O1	none (no result: Env fusion inh)
COC(=O)C[C@@H]1CC[C@@H]2[C@H](COc3ccc(NC(=O)c4ccccc4)cc3C(=O)N2C)O1	EWS-Fli inh 58 | DNA binding inactive
COc1ccc(-n2c(-c3cc(-c4ccccc4)sc3N)n[nH]c2=S)cc1	none (no result: PGC1a acetyl inh)
COc1ccc2oc(C)c(C(N)=O)c2c1	none (no result: PAX8 reporter, F508del corr, EWS-Fli inh, GSIS activator)
COC(=O)C[C@@H]1CC[C@@H]2[C@H](COc3ccc(NC(=O)Nc4ccc(C#N)cc4)cc3C(=O)N2C)O1	EWS-Fli inh 53 | DNA binding inactive
Nc1sc(-c2ccccc2)cc1-c1n[nH]c(=S)n1C1CCCCC1	F508del corr 13, EWS-Fli inh 59 (no result: GSIS activator) | DNA binding inactive
COC(=O)C[C@@H]1CC[C@@H]2[C@H](COc3ccc(NC(=O)c4ccc(F)cc4)cc3C(=O)N2C)O1	EWS-Fli inh 57 | DNA binding inactive
Cc1ccc(S(=O)(=O)N[C@@H]2CC[C@@H](CC(=O)N3CCC(Cc4ccccc4)CC3)O[C@@H]2CO)cc1	none
COc1ccc(C2=NNC(=Nc3cc(S(=O)(=O)N(C)C)ccc3C)SC2)c(OC)c1	PAX8 reporter 103, EWS-Fli inh 52, Env fusion inh 67 | DNA binding inactive
Cn1cccc1C(=O)OCC(=O)NCCCc1ccccc1	none
COC(=O)C[C@@H]1CC[C@@H]2[C@H](COc3ccc(NC(=O)c4cc(F)cc(F)c4)cc3C(=O)N2C)O1	EWS-Fli inh 61 | DNA binding inactive
N/C(Cc1nc(-c2ccc(F)cc2)cs1)=N\O	EWS-Fli inh 77 | DNA binding inactive
Cc1ccc(N2C(=O)c3cccc4c(N)ccc(c34)C2=O)c2cccnc12	PAX8 reporter inconclusive, EWS-Fli inh 60 | DNA binding inactive
COc1ccc2c3c(n(C)c2c1)[C@H](CO)N(C(=O)CN(C)C)CC31CCN(C(=O)C2CCC2)CC1	none (no result: PAX8 reporter, PGC1a acetyl inh, Env fusion inh)
N#Cc1ccsc1NC(=O)COC(=O)CCS(=O)(=O)c1ccccc1	none
CCCCc1c(-c2ccccc2OC)ncn1Cc1ccc(C(C)(C)C)cc1	PAX8 reporter 72, EWS-Fli inh 62 (no result: PGC1a acetyl inh, GSIS activator) | DNA binding inactive
Cc1ccc2c(c1)C(=O)N1[C@H]3c4cc(Br)ccc4OC[C@@H]3[C@H](c3ccccc3)[C@]1(C)C(=O)N2	EWS-Fli inh 56 | DNA binding inactive
C/C(=C\c1ccccc1)C(=O)N1CCC=CC1=O	EWS-Fli inh 55 (no result: GSIS activator) | DNA binding inactive
COC(=O)C1(C)NCCc2c1[nH]c1ccccc21 (stereo unspecified)	none (no result: PAX8 reporter, Env fusion inh)
CCCN1C(=O)c2ccccc2NC1c1ccc(Cl)c(Cl)c1 (stereo unspecified)	none
